# In PubChem BioAssay AID2551 (National Center for Advancing Translational Sciences (NCATS), 2010):
# Out of some 310,000 compounds screened, about 17,000 (5.5%) were called active. Not shown: some 11% with an inconclusive outcome. The entries come from a sample that favours actives as a whole. Values without a mark were called inactive. Calls come from the whole dose curve; as a rule, active = well fitted inhibition curve with a large enough effect; inconclusive = small, poorly fitted or top-dose-only effect, or effect the other way; inactive = no such curve, though single readings can be large or run the other way.
# Biological target: Nuclear receptor ROR-gamma (Mus musculus) (UniProt P51450)
# Assay: qHTS for inhibitors of ROR gamma transcriptional activity; note: nearly all actives have a fitted effect of over 60% in size
# Details: Drosophila S2 Gal4-RORgamma UAS-luciferase reporter, 20 h; series mostly up to 53.6 µM; activity change, negative = inhibition: at the top concentration
# How it was run: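 Using a luciferase readout, inhibitors were identified by reduced reporter activity in Drosophila cells coexpressing a copper-inducible Gal4–ROR gamma fusion and UAS-driven Photinus luciferase, incubated 20 hr after 700 uM copper sulfate.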
# % is set by controls: 0 for no effect and ±100 for the full control effect; potency is the fitted concentration of half-maximal effect.
# Nuclear receptor ROR-gamma (Mus musculus), sequence (P51450 whole entry, looked up): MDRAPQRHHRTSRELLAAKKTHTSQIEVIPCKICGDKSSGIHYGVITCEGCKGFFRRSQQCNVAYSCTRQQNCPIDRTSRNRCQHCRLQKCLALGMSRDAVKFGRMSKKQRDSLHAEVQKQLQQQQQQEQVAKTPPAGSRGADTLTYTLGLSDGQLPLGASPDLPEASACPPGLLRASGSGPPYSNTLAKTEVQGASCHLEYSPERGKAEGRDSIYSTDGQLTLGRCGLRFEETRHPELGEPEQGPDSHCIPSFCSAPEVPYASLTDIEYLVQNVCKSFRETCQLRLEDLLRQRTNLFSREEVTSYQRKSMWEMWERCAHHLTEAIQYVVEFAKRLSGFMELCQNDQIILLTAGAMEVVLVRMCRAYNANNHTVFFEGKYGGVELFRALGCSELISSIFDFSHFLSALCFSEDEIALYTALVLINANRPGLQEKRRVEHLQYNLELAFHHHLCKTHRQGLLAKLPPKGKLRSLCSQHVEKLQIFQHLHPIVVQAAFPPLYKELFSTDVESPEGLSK
SMILES,"activity change, negative = inhibition",Potency
COc1cc(NC(=S)NCCSc2ccc(C)cc2)cc(OC)c1,–,7.08 µM (active)
Cc1cc(C)c(OCC(=O)N(Cc2cccs2)C2CCS(=O)(=O)C2)c(C)c1 (stereo not drawn),4.49%,–
COc1ccc(NS(=O)(=O)c2ccc(Oc3c(C#N)cccc3C#N)cc2)cc1,–,7.94 µM (active)
CCn1cc(CCC(=O)NCc2ccc(F)cc2)c2ccccc21,-1.55%,–
C=C(Br)Cn1c(CCCC)nc2ccccc21,–,15.8 µM (active)
CN(C(=O)CN1C(=O)/C(=C/c2ccc(Cl)cc2)SC1=S)C1CCS(=O)(=O)C1 (stereo not drawn),-12.4%,–
Cc1cc(C)c(C(=O)CSc2nc(C)cc(=O)[nH]2)c(C)c1,19.9%,–
COc1ccccc1CCNS(=O)(=O)c1cc2c3c(c1)C(C)C(=O)N3CCC2 (stereo not drawn),13.9%,–
O=C(COc1ccc([N+](=O)[O-])cc1)Nc1cccc(C(=O)Nc2ccccc2C(=O)O)c1,5.24%,–
CCn1c(=O)cc(O)c2ccccc21,-5.33%,–
CS(=O)(=O)N1CCN=C1SCc1ccc(F)cc1,-15%,–
O=C(COc1ccccc1)NCCc1nc2ccccc2[nH]1,1.23%,–
CC(C)[C@H](NC(=O)N1CCn2c1nc1ccccc12)C(=O)NCc1ccc2c(c1)OCO2,-24.8%,–
Cc1cccc(C)c1NC1=NC(=S)N(c2ccc(N(C)C)cc2)C1(C)C,–,14.1 µM (active)
O=C(O)c1ccccc1NC(=O)c1ccccc1-c1ccccc1C(=O)O,-14.3%,–
CCC(C(=O)NCCC(C)C)N(Cc1ccccc1Cl)C(=O)c1snc(C(N)=O)c1N (stereo not drawn),9.6%,–
COc1ccc(OC)c(C2C3=C(N=c4s/c(=C\c5cccc(O)c5)c(=O)n42)c2ccccc2CC3)c1 (stereo not drawn),–,12.6 µM (active)
O=C(NCCN1CCCC(O)C1)c1cc(COc2c(F)cccc2F)on1 (stereo not drawn),4.43%,–
CC(C)c1ccc(/C=C/C(=O)NNC(=O)c2cccnc2)cc1,-4.07%,–

SMILES,"activity change, negative = inhibition",Potency
O=c1c2ccccc2[nH]c(=S)n1CCN1CCC(=C(c2ccc(F)cc2)c2ccc(F)cc2)CC1,–,11.2 µM (active)
Cn1c(CCc2ccccc2)nnc1SCC(N)=O,6.86%,–
Cc1ccc2cc(/C=N/Nc3ccc(C(=O)O)cc3)c(Cl)nc2c1,-43.4%,–
COCCNC(=O)COc1ccc(N(C)S(=O)(=O)c2ccc3ccccc3c2)cc1,-0.588%,–
NS(=O)(=O)c1ccc(NC(=S)Nc2ccc(Br)c(Cl)c2)cc1,-26.3%,–
C/C(=N\NC(N)=S)c1cccnc1,-8.34%,–
COc1ccc(NC(=O)CC2C(=O)NC3CCCCC3N2C(=O)c2ccc(F)cc2)cc1 (stereo not drawn),8.91%,–
COCCC(=O)N1CCC(Oc2ccc(C(=O)NCc3ccon3)cc2)CC1,-0.109%,–
CCOc1cc(/C=C/c2nc3ccccc3c(=O)[nH]2)cc(Br)c1OC,28.2%,–
Cc1ccccc1N/C(SCc1ccc(Cl)cc1)=C(/C#N)C(N)=O,33.9%,–
CC(NC(=S)Nc1ccc(S(N)(=O)=O)cc1)c1ccc2c(c1)OCO2 (stereo not drawn),23.8%,–
Cc1cc(C(=O)CCl)c(C)n1CC1COc2ccccc2O1 (stereo not drawn),–,10 µM (active)
Cc1cc(C)nc(NC2=NCC(=O)N2c2ccc(Cl)cc2)n1,–,0.224 µM (active)
CN(CC(=O)Nc1ccccc1C(F)(F)F)C(=O)Cc1ccccc1F,-27.9%,–
CC(=O)NCCc1nc2cc(NC(=O)c3ccccc3)ccc2n1C,-25.2%,–
COc1ccccc1CNC(=O)C1CCN(S(=O)(=O)c2ccc3c(c2)OCCO3)CC1,-14.7%,–
CCCn1nnnc1NC(=O)COc1ccc(Cl)cc1C,–,0.891 µM (active)
COc1ccc(NS(=O)(=O)c2ccc(NC(C)=O)cc2)cc1OC,35.4% [at 0.365 µM],–
Cc1ccn(CCC(=O)N2c3ccccc3CC2C)n1 (stereo not drawn),-3.48%,–
